Source: PubChem (National Center for Advancing Translational Sciences (NCATS))
Only some compounds are listed: those with a hit (about 9.4% of all), similar ones and a draw of the others.
ELG1 repair inh = ELG1-dependent DNA repair inhibition. HEK293T ELG1-luciferase reporter, luminescence, 16 h; DNA damage induced by 5-fluorouridine. Potency, µM (titrated, usually from 46.1 µM), inactives show top-dose activity change, negative = inhibition, usual class: inhibitors. actives 2.3% (n = 330,000); also: % is scaled to controls: 0 for no effect and ±100 for the full control effect; nearly all actives have a fitted effect of over 55% in size
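5-Fluorouridine DNA damage + compound/DMSO, 2,000 cells/well, 16 h, 37 °C/5% CO2. ONE-Glo, 30 min RT, luminescence. Readout = decrease in reporter signal.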
Rab9 promoter act = activators of Rab9 promoter; actives 2.8% (n = 320,000); Potency, µM (highest dose often 9.22 µM), inactives show at the top dose activation, negative = inhibition, hits mostly activators; AID 485297; Huh7 Rab9 promoter-luciferase reporter, luminescence, 24 h; also: % of control where 0% means no effect; nearly all actives have a fitted effect of over 60% in size
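Measured in stably transfected Huh7 cells bearing a Rab9 promoter–luciferase construct: 24 h compound treatment at 37 °C, followed by luminescence detection.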
ELG1 genotoxic = genotoxicity induction in ELG1-luciferase HEK293T cells. HEK293T ELG1-luciferase reporter, luminescence, 16 h. Potency, µM (doses to about 46 µM), inactives show at the top dose activity change, positive = activation, usual class: activators. actives 1.3% (n = 330,000). AID 504466; also: % of control where 0% means no effect; nearly all actives have a fitted effect of over 60% in size
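ELG1-luciferase HEK293T cells, 2,000/well; compound pinned in; 16 hr, 37 °C, 5% CO2; ONE-Glo, 30 min RT; luminescence on CCD imager.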
FLuc modulator = firefly luciferase modulation, counter-screen for miR-21 project | Potency, µM (top dose mostly 57.5 µM), inactives show top-dose activity change, negative = inhibition, hits mostly inhibitors | AID 588342 | actives 6.9% (n = 360,000) | purified FLuc, Km substrates, luminescence inhibition | P08659;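 also: plate controls were vehicle for no effect and reference inhibitor for full effect; nearly all actives have a fitted effect of over 55% in size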
Target sequence (P08659 whole entry, looked up): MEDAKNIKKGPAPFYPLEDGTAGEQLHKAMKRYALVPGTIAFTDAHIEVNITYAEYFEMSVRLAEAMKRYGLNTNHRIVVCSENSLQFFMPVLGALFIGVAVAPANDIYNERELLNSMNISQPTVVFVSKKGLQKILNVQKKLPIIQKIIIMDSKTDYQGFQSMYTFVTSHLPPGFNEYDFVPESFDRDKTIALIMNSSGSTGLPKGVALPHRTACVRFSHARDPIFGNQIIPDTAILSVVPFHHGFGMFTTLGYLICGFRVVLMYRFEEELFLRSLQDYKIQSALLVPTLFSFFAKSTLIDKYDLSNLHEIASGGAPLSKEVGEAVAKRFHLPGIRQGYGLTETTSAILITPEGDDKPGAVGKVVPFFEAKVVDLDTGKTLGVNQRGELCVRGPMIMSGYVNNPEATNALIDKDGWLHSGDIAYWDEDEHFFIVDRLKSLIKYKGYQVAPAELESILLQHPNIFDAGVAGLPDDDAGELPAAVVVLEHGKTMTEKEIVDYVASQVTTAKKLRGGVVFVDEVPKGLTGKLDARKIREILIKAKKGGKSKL
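Purified P. pyralis luciferase, 10 nM final, with Km-level 10 uM D-luciferin and 10 uM ATP in 50 mM Tris acetate pH 7.5, 10 mM Mg acetate, 0.01% Tween-20, 0.05% BSA; 6-point qHTS titration about 60 µM downward; luminescence read.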
NPC1 promoter act = NPC1 promoter activation; Huh7 NPC1 promoter luciferase reporter, 24 h; Potency, µM (top dose mostly 9.22 µM), without a hit: at the highest dose activation, most hits filed as activators; actives 2.4% (n = 320,000); AID 485313; also: % of control where 0% means no effect; nearly all actives have a fitted effect of over 60% in size
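NPC1 promoter–luciferase Huh7 cells; 24 h compound; luminescence.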
SMN2 splice up = enhancers of SMN2 splice variant expression; actives 2.8% (n = 210,000); Potency, µM (titrated, usually from 46.1 µM), without a hit: at the highest dose activity change, positive = activation, most hits filed as activators; HEK293 SMN2-luciferase splicing reporter, luminescence, 30-36 h; AID 1458; also: % of control where 0% means no effect; nearly all actives have a fitted effect of over 55% in size
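HEK293 cells carry an SMN2 […]–luciferase reporter in which exon 7 inclusion puts luciferase in frame. Cells were plated 10-12 h before compound addition, then incubated 30-36 h at 37C. ONE-Glo luminescence was read; sodium butyrate at 4.5 mM final served as control.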
* marks the source's active call; other numbers are inactive results; ? = inconclusive; · = no result given; [ ] = dose if it differs, or a comment. Calls follow the shape of the dose curve; as a rule, active = well fitted curve in the direction sought with a large enough effect; inconclusive = small, poorly fitted or top-dose-only effect, or another doubt; inactive = no such curve, though single readings can be large; an effect the other way counts as inactive or inconclusive. Potency is read from the fitted curve at half-maximal effect.

SMILES	ELG1 repair inh	Rab9 promoter act	ELG1 genotoxic	FLuc modulator	NPC1 promoter act	SMN2 splice up
Cc1ccccc1NC(=O)C(=O)Nc1ccccc1C	?	0.89µM*	?	?	1.3µM*	·
C=C(C)CN=c1scc(C)n1/N=C/c1ccco1	18%	11%	4%	-10%	6%	-8%
COc1ccc(N2CCN(C(CNC(=O)C(=O)NCc3ccncc3)c3ccco3)CC2)cc1 (stereo not drawn)	?	-2%	-4%	-2%	-7%	-36%
CCOc1cc(/C=N/Nc2cccc(C(=O)O)c2)ccc1OC(=O)c1ccccc1	?	0.1µM*	?	17µM*	0.089µM*	1µM*
Cc1ccc(N2CC(C)Cn3c2nc2c3c(=O)n(Cc3cccc(Cl)c3)c(=O)n2C)cc1 (stereo not drawn)	·	·	·	-1%	·	·
CCN(CC)C(=O)c1sc(NC(=O)c2ccncc2)c(C(=O)OC)c1C	-29%	-4%	-1%	-2%	-3%	-11%
COCCNC(=O)COc1ccc(C)cc1C	48%	14%	10%	-2%	0%	7%
Cc1ccc(Cl)cc1N1CCN(C(=O)COc2ccc(S(=O)(=O)NC(C)C)cc2)CC1	7.3µM*	-19%	-8%	0%	-16%	-64%
N#C/C(=C\c1ccc(F)cc1)C(=O)Nc1ccccn1	2%	0%	1%	12µM*	-1%	·
O=C(NCCN1CCOCC1)Nc1ccc(Cl)cc1	?	-2%	-5%	-3%	6%	7.1µM*
O=C(Cc1nc2ccccc2[nH]c1=O)c1ccccc1	?	1.4µM*	?	3.4µM*	3.2µM*	11µM*
COc1ccc(NC(=O)Nc2cccc(OCc3cc(=O)n4cccc(C)c4n3)c2)c(OC)c1	·	·	·	-11%	·	·
CC(=O)N1c2ccc(S(=O)(=O)NCC3CCC(C(=O)Nc4cc(C)ccc4C)CC3)cc2CC1C (stereo not drawn)	·	·	·	-3%	·	·
N#Cc1c(N)nc2c(c1-c1ccc3c(c1)OCO3)CCc1ccccc1-2	-20%	-7%	12%	2%	-2%	?
COc1cccc2cc(C(=O)CS(=O)(=O)c3ccc(C(C)(C)C)cc3)c(=O)oc12	16%	0%	0%	-19%	-1%	·
Fc1ccc(CSc2nnc(-c3ccccn3)o2)cc1	?	2.2µM*	?	11µM*	1.4µM*	·
COC(=O)c1ccsc1NC(=O)CN1CCN(Cc2ccc3c(c2)OCO3)CC1	5.2µM*	4%	-9%	-1%	-3%	0%
Cc1ccc(C)c(NC(=O)Cn2c(=O)n(Cc3ccc4c(c3)OCO4)c(=O)c3ccccc32)c1	·	·	·	-2%	·	-2%
COc1ccc(NC(=S)NNC(=O)c2cccs2)cc1	?	4µM*	?	-6%	0%	25%
COc1ccc(NC(=O)c2ccc(-c3ccccc3Cl)o2)cc1	?	?	?	9.5µM*	?	18µM*
O=C(c1cc2cc(Br)ccc2[nH]1)N1CCc2ccccc21	21%	22%	2%	1%	5µM*	·
O=C(Nc1ccccc1)c1nc[nH]c1C(=O)NCCCCNC(=O)c1[nH]cnc1C(=O)Nc1ccccc1	?	·	-6%	·	·	·
C=CCn1c(O)c(N=O)c2ccccc21	12%	0%	2%	-3%	0%	·
CCOC(=O)Cc1csc(NC(=O)c2cccc(N3C(=O)CCC3=O)c2)n1	4%	19%	1%	-15%	-1%	·
CCn1ccc(C(=O)Nc2ccccc2SC)n1	?	4.5µM*	?	?	?	14µM*
SMILES	ELG1 repair inh	Rab9 promoter act	ELG1 genotoxic	FLuc modulator	NPC1 promoter act	SMN2 splice up
CC(C)C(=O)N1CCN(c2ccc(NC(=O)c3cccs3)cc2Cl)CC1	12µM*	7%	-9%	?	9%	·
Cc1nc(-c2ccccc2)cs1	-2%	0%	0%	-14%	-4%	15%
CC(=O)Nc1ccc(S(=O)(=O)NCCC(=O)N2CCN(C(c3ccccc3)c3ccccc3)CC2)cc1	-26%	-7%	-18%	-1%	1%	·
CCNc1ncc2nc(-c3ccc(OC)cc3)c(=O)n(Cc3cccc(OC)c3)c2n1	·	·	·	·	·	-3%
CCOc1ccccc1-c1nc(Cn2c(=O)cc(C)c3c(C)nn(-c4ccccc4)c32)c(C)o1	·	·	·	3%	·	·
COCCCNC(=O)COc1ccc(Br)cc1Cl	?	?	?	?	?	16µM*
Cc1c(Cl)cccc1Nc1nc(N)nc(CSc2ncccn2)n1	?	?	16µM*	?	23%	8%
CC(=O)OC1CC[C@]2(C)C(CC(OC(C)=O)[C@@]3(C)C4=CC(=O)OC(c5ccoc5)[C@]4(C)CCC23)C1(C)C (stereo partly drawn)	·	·	·	·	·	-59%
Cc1nc2ncccn2c1-c1csc(Nc2ccc(O)cc2)n1	?	-18%	?	?	-21%	·
C/C(=N\NC(=O)c1ccc(Cl)c(Cl)c1)c1ccccn1	?	-28%	?	?	17%	·
O=C(Cn1c(=O)oc2cc(S(=O)(=O)N3CCCCCC3)ccc21)Nc1cccc(C(F)(F)F)c1	·	·	·	-6%	·	·
CSc1ccccc1NC(=O)CN(C)C(=O)Cc1c[nH]c2ccccc12	5%	1%	-4%	0%	9%	·
Cc1cc(C(=O)NNc2ccccc2F)no1	6.5µM*	0%	9%	-3%	0%	·
CCN(CC(=O)Nc1ccc(NC(C)=O)cc1)C(=O)c1cc(-c2ccccc2)nn1-c1ccccc1	?	14%	-5%	4%	0%	·
CCOc1ccc(N=Cc2c(O)c3ccccc3oc2=O)cc1	?	-1%	9%	0.85µM*	-1%	-6%
COc1cc(C2CC(=O)Nc3cc4c(cc32)OCCO4)cc(OC)c1O (stereo not drawn)	·	·	·	-11%	·	16%
